Bioassay records (PubChem BioAssay)
IL1B secr inh: inhibitors of inflammasome signaling (IL-1 beta secretion); AID 743279; THP-1 LPS/ATP IL-1B secretion, AlphaLISA, 16 h; hits give low values; 360,000 tested, 4.7% active; activity change, % at 57.5 µM; in the data active = activity change below about -50%; inconclusive = mostly about -30% to -49%; also: % is scaled to controls: 0 for no effect and ±100 for the full control effect
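THP-1 cells pretreated 1 hr with compounds (up to 57.5 uM final), then stimulated with LPS (250 ng/mL final) plus ATP (1.25 mM final); secreted IL-1B measured by AlphaLISA after 16 hr, decreased signal indicating inhibition.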
TGFb inhibitor: inhibitors of TGF-b signaling | AID 588855 | Potency, µM (titrated, usually from 46.1 µM), for inactives: at the highest dose activity, negative = inhibition, hits mostly inhibitors | HepG2 CAGA-GFP TGF-b/SMAD3 reporter, GFP fluorescence, 18 h; TGF-beta stimulated, 500 pg/mL final | 410,000 tested, 1.2% active; also: potency is read from the fitted curve at half-maximal effect; % is scaled to controls: 0 for no effect and ±100 for the full control effect; nearly all actives have a fitted effect of over 65% in size
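Inhibition was scored as loss of TGF-beta-induced (500 pg/mL final, 18 hours, 37 degrees C) GFP in HEPG2 cells carrying a CAGA-GFP reporter, in DMEM with 1% FBS. Well GFP was summed per cell; Activity was normalised to unstimulated and stimulated DMSO wells, then concentration-response fitting.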
TDP1 block: TDP1 (human) enzyme inhibition. Q9NUW8. recombinant TDP1, AlphaScreen DNA substrate cleavage. Potency, µM (series often up to 130 µM), without a hit: top-dose activity change, negative = inhibition, most hits filed as inhibitors. 350,000 tested, 0.28% active. AID 485290; also: potency is read from the fitted curve at half-maximal effect; % is scaled to controls: 0 for no effect and ±100 for the full control effect; nearly all actives have a fitted effect of over 40% in size
Target sequence (Q9NUW8 whole entry, looked up): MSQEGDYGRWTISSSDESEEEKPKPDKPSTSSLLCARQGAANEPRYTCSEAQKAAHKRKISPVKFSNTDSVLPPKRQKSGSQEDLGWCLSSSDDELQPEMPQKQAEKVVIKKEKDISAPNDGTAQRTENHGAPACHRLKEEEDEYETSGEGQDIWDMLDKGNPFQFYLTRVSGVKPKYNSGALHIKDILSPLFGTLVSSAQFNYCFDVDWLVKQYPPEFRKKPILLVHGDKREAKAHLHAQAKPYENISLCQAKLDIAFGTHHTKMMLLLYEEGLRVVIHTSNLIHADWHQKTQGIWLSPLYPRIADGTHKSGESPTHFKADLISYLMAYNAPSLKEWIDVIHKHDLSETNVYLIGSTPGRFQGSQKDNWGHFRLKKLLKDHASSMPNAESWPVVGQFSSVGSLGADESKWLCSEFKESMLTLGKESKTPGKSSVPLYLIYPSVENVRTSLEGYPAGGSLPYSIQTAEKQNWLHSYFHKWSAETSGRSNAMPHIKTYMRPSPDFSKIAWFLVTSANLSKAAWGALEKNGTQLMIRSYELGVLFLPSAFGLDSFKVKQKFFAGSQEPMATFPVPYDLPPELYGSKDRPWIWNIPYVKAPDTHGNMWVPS
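Compounds were preincubated with Tdp1 (1 nM final) for 15 min at room temperature before substrate (15 nM final) started a 5 min reaction; beads (10 ug/ml final) were then added for 10 min before AlphaScreen detection.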
DT40 TDP1 no CPT: qHTS for Inhibitors of human tyrosyl-DNA phosphodiesterase 1 (TDP1): qHTS in cells in absence of CPT; DT40 Tdp1-/- hTDP1 cells, no CPT, ATP luminescence, 48 h; Potency, µM (doses to about 46.2 µM), for the others: at the top dose activity change, negative = growth inhibition, actives largely listed as inhibitors; 420,000 tested, 15% active; AID 686978, 2013; also: potency is read from the fitted curve at half-maximal effect; % is scaled to controls: 0 for no effect and ±100 for the full control effect; nearly all actives have a fitted effect of over 55% in size
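Growth kinetics read by CellTiter-Glo luminescence after ≥48 hr at 37 °C. Cells: DT40 Tdp1-/- stably carrying human TDP1, 400 per well, compound exposure in the absence of CPT (DMSO vehicle).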
HepG2 tox: kills HepG2 cells in TGF-b inhibitor counter-screen; 410,000 tested, 0.76% active; AID 588856; Potency, µM (titrated, usually from 46.1 µM), for the others: at the highest dose activity change, negative = cytotoxicity, actives largely listed as cytotoxic; HepG2 CAGA-GFP viability, ATP luminescence, 18 h; also: potency is read from the fitted curve at half-maximal effect
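CellTiter-Glo luminescence gave cytotoxicity after 18 hours at 37 degrees C. The cells were HepG2 CAGA-GFP in 1% FBS DMEM, stimulated with 500 pg/mL TGF-beta after compound addition. %Activity was normalised to no-cell wells (complete cell-killing) and DMSO (no toxicity), and curves were fitted and classified.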
TDP1 cell CPT: DT40-hTDP1 cell growth loss with CPT | AID 686979 | chicken DT40 Tdp1-/-;hTDP1 cells + 20 nM CPT, ATP luminescence, 48 h | Potency, µM (top dose mostly 46.2 µM), for the others: at the top dose activity change, negative = growth inhibition, usual class: inhibitors | 420,000 tested, 12% active; also: potency is read from the fitted curve at half-maximal effect; % is scaled to controls: 0 for no effect and ±100 for the full control effect; nearly all actives have a fitted effect of over 55% in size
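Cell growth measured by CellTiter-Glo luminescence after a minimum 48 h, 37 C compound exposure with 20 nM CPT in Tdp1-knockout DT40 cells stably expressing hTDP1, seeded 400/well; qHTS titration format.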
Starred values were filed as active, the others as inactive; ? = inconclusive; / = no result shown; [ ] = another dose, or the depositor's remark. Rows were chosen to be rich in hits. Some 19% of all compounds tested hit in one or more screens of this group. Unless noted, calls follow the shape of the dose curve; as a rule, active = well fitted curve in the direction sought with a large enough effect; inconclusive = small, poorly fitted or top-dose-only effect, or another doubt; inactive = no such curve, though single readings can be large; an effect the other way counts as inactive or inconclusive.

SMILES	IL1B secr inh	TGFb inhibitor	TDP1 block	DT40 TDP1 no CPT	HepG2 tox	TDP1 cell CPT
COc1ccc(Cn2c(CO)cnc2SCC(=O)NCc2ccco2)cc1	/	7%	2%	7%	3%	3%
Cc1nc(-c2ccccn2)sc1C(=O)Nc1ccc(Cl)c(Cl)c1	-9	-19%	2%	15µM*	-34%	?
Cc1cccc(-n2nc(C(=O)Nc3ccccc3)n3c(=O)cc(-c4ccccc4)nc23)c1	-9	-8%	1%	16µM*	-23%	?
CCCc1cc(=O)oc2cc(C)c3c(-c4cccc(OC)c4)coc3c12	/	29%	9%	-15%	5%	-8%
COc1ccccc1NS(=O)(=O)c1ccc(C(=O)NCc2ccco2)cc1	25	-23%	1%	?	-9%	10µM*
CC(=O)c1ccc(OCCCC(=O)Nc2cc(S(=O)(=O)N3CCCCC3)ccc2C)cc1	6	-3%	-13%	23µM*	-2%	?
CC(C)c1ccc(/C=C/C(=O)Nc2ccc(CN3CCOCC3)cc2)cc1	-94*	-8%	5%	13µM*	-8%	8.2µM*
O=C(CSc1nc(-c2ccco2)cc(C(F)(F)F)n1)NC1CCCC1	-6	0%	-2%	?	4%	21µM*
Cc1ccc2nc(-c3ccc(SCC(=O)N4CCc5ccccc54)nc3)[nH]c2c1	21	?	0%	13µM*	0%	?
COc1cc(NC(=O)C2CCN(c3nnc(C)c4c(C)n(-c5ccccc5)nc34)CC2)cc(OC)c1	/	?	6%	?	-27%	?
NC(=O)c1oc2ccccc2c1NC(=O)c1ccc(F)cc1	3	-19%	2%	-15%	31%	-7%
Cn1nc(-c2ccc(Cl)cc2)c2cc(C(=O)NC3CC3)sc21	0	15%	4%	?	-15%	?
Cc1ccc(S(=O)(=O)Nc2cccc(-c3ccc(N4CCCCCC4)nn3)c2)cc1C	-3	-26%	2%	23µM*	-52%	?
Cc1c(C(=O)N2CCCC2)sc2ncnc(NCCCN3CCOCC3)c12	/	/	/	0%	/	9%
CCOC(=O)N1CCC(NC(=O)c2cc3c(C)nc4ccccc4c3o2)CC1	-1	-6%	6%	21µM*	-15%	9.2µM*
Cc1ccc(C(=O)N2CCCC(C(=O)c3ccc(Oc4ccccc4)cc3)C2)cn1 (centres undefined)	-80*	-29%	7%	16µM*	-55%	21µM*
Cc1nc(-c2ccc(S(=O)(=O)N3CCN(c4cccc(Cl)c4)CC3)cc2)co1	/	?	9%	?	-2%	?
O=C(/C=C/c1ccccc1)c1ccc2c3c(cccc13)CC2	-99*	-9%	3%	?	-33%	?
Cc1ccsc1C1Nc2ccccc2-c2nc3ccccc3n21 (centres undefined)	-11	-12%	-5%	?	-20%	?
Oc1ccccc1C(Nc1nccs1)c1ccc2cccnc2c1O (centres undefined)	68	?	11%	2.6µM*	-17%	3.7µM*
CC(=O)c1ccc(OC(=O)COc2ccccc2Cl)cc1	8	12%	/	18%	-2%	16%
O=C(Oc1ccccc1)c1cccc2cccc(C(=O)Oc3ccccc3)c12	13	-4%	/	21µM*	-25%	?
CC(=O)c1ccc(-c2cnc3c(NC=O)cc(-c4cnn(C)c4)cn23)cc1	?	?	/	23µM*	10%	18µM*
N=c1c(C(=O)NC2CCCCC2)cc2c(=O)n3ccccc3nc2n1CC1CCCO1 (centres undefined)	25	-16%	/	?	-4%	4%
CCCCN(CC)Cc1ccc(CNC(=S)Nc2cccc(F)c2)o1	-16	-16%	5%	23µM*	-18%	?
SMILES	IL1B secr inh	TGFb inhibitor	TDP1 block	DT40 TDP1 no CPT	HepG2 tox	TDP1 cell CPT
c1csc(C2Nc3ccccc3-c3nc4ccccc4n32)c1 (centres undefined)	?	-29%	5%	?	-33%	16µM*
CCCCCCN1CCN(C2CN(C3CCCCC3)S(=O)(=O)C2)CC1 (centres undefined)	-13	?	/	?	-15%	16µM*
O=C(O)c1ccc2c(c1)C(=O)N([C@H](Cc1ccc(Cl)cc1)C(=O)O)C2=O	/	/	10%	/	/	/
COc1ccc(-n2nc3c(N4CCCC(C(=O)NCc5ccc(C)cc5)C4)nnc(C)c3c2C)cc1 (centres undefined)	/	-24%	-12%	3.3µM*	-46%	4.6µM*
CCC(C)c1ccccc1NC(=O)COC(=O)c1ccc(N2CCCC2)c([N+](=O)[O-])c1 (centres undefined)	19	-21%	-1%	?	1%	21µM*
Cc1oc2c(c(C)cc3oc(=O)c(CC(=O)NCc4ccc(F)cc4)c(C)c32)c1C	/	-12%	2%	-1%	-8%	-8%
Cc1sc2ncnc(N3CCN(c4ncccn4)CC3)c2c1C	?	?	8%	?	-10%	23µM*
CC(C)c1ccc(S(=O)(=O)N2CCN(C(=O)c3ccncc3)CC2)cc1	22	19%	1%	?	4%	-28%
CC(C)c1ccccc1OCC(=O)Nc1ccccc1C(=O)N1CCOCC1	-11	13%	4%	16µM*	9%	16µM*
O=C(c1csnn1)N1CCC[C@@]2(CCN(c3ccncc3)C2)C1	/	/	/	-11%	/	-3%
Cc1ccccc1NC(=O)N1CCC(CN2CCCC2)CC1	/	0%	0%	1%	-2%	10%
CC(C)c1ccc(/C=N/NC(=O)CN(c2cccc(Cl)c2Cl)S(C)(=O)=O)cc1	?	?	3%	?	-104%	29µM*
CCCC(C(=O)Nc1ccc(S(=O)(=O)N2CCCC2)cc1)c1ccccc1 (centres undefined)	-23	?	-2%	?	-34%	21µM*
Cc1ccc(Cn2cc(CN3CC(N4CCCCC4)CS3(=O)=O)nn2)cc1 (centres undefined)	19	/	/	-21%	/	-13%
COC(=O)NNC(=O)/C=C/c1ccccc1	10	-8%	-5%	-3%	-7%	-10%
CC(=O)O[C@H](C(=O)O[C@@H]1C[C@@H](CCC[C@H]2O[C@H](C(=O)OC(C)C)CC[C@@H]2C)O[C@@H](CC#N)C1)c1ccccc1	/	/	10%	/	/	/
COc1ccc(NC(=O)CN2CCCC2c2cccs2)cc1S(=O)(=O)N1CCCCC1 (centres undefined)	?	?	2%	?	-23%	?
